Compound activity: PubChem, National Center for Advancing Translational Sciences (NCATS)
ALOX12 inh: inhibitors of human 12S-lipoxygenase ALOX12 | 1.1% of 580,000 active | purified 12hLO, xylenol orange hydroperoxide absorbance | AID 1671190 | P18054 | Potency, µM (highest dose often 108 µM), for the others: top-dose activity change, negative = inhibition, usual class: inhibitors
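Purified human 12hLO (150 nM final) in 25 mM Hepes, 0.01% Triton X-100, pH 7.0 was preincubated 15 min at room temperature with compound. Then 40 uM arachidonic acid was added, 30 min. Hydroperoxide was read by Fe-XO absorbance ratio 573/405 nm.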
VP16 counter: Gal4-VP16 reporter inhibition counter-screen; 3.5% of 310,000 active; Drosophila S2 Gal4-VP16 UAS-luciferase, luminescence, 20 h; Potency, µM (series often up to 53.6 µM), inactives show top-dose activity, negative = inhibition, actives largely listed as inhibitors;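 note: Gal4-VP16 expression switched on by copper sulfate through the metallothionein promoter; nearly all actives have a fitted effect of over 50% in size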
TDP1 cell CPT: growth inhibition of DT40 Tdp1-/-;hTDP1 cells with camptothecin (screen for TDP1 inhibitors); chicken DT40 Tdp1-/-;hTDP1 cells + 20 nM CPT, ATP luminescence, 48 h; Potency, µM (top dose mostly 46.2 µM), without a hit: at the top dose activity change, negative = growth inhibition, actives largely listed as inhibitors; 12% of 420,000 active; note: nearly all actives have a fitted effect of over 55% in size
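Chicken DT40 Tdp1-/- cells complemented with human TDP1, 400 cells/well, exposed to compounds plus 20 nM camptothecin for at least 48 h at 37 C; viability read as ATP content by CellTiter-Glo luminescence.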
DT40 TDP1 no CPT: qHTS for Inhibitors of human tyrosyl-DNA phosphodiesterase 1 (TDP1): qHTS in cells in absence of CPT; AID 686978, 2013; Potency, µM (top dose mostly 46.2 µM), for the others: top-dose activity change, negative = growth inhibition, hits mostly inhibitors; DT40 Tdp1-/- hTDP1 cells, no CPT, ATP luminescence, 48 h; 15% of 420,000 active; note: nearly all actives have a fitted effect of over 55% in size
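Luminescent ATP content (CellTiter-Glo) served as the growth readout. Knockout chicken DT40 cells expressing human TDP1 were exposed to compounds without camptothecin for a minimum 48 hr at 37 °C.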
RORg inh: blocks mouse ROR gamma transcriptional activity; 5.4% of 310,000 active; Potency, µM (series often up to 53.6 µM), for the others: at the highest dose activity change, negative = inhibition, actives largely listed as inhibitors; Drosophila S2 Gal4-RORgamma UAS-luciferase reporter, 20 h; P51450; note: nearly all actives have a fitted effect of over 60% in size
Target sequence (P51450 whole entry, looked up, the tested form may be a part): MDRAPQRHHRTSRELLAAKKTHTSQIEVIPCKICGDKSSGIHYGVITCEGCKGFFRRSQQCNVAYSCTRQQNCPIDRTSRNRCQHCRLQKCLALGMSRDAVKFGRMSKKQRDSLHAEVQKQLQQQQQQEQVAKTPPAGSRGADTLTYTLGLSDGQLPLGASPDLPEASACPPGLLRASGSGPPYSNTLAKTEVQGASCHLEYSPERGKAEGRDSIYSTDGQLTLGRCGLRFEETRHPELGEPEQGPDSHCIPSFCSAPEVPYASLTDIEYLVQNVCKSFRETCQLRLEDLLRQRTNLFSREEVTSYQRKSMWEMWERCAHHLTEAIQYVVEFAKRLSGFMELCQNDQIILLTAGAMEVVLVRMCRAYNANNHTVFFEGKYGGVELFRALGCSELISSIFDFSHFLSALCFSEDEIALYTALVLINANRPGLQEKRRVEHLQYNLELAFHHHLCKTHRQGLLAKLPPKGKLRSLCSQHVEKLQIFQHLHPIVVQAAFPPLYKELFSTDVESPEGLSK
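Drosophila Schneider cells stably carrying a metallothionein-driven Gal4 DBD–ROR gamma fusion and a UAS-Photinus luciferase reporter were exposed to compound for 1 hr, then induced with copper sulfate (700 uM final) for 20 hr at ambient temperature before luminescence reading.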
ELG1 DNA repair: blocks ELG1-dependent DNA repair in HEK293T cells | Potency, µM (highest dose often 46.1 µM), for the others: top-dose activity change, negative = inhibition, actives largely listed as inhibitors | HEK293T ELG1-luciferase reporter, luminescence, 16 h; DNA damage induced by 5-fluorouridine | AID 504467 | 2.3% of 330,000 active; note: nearly all actives have a fitted effect of over 55% in size
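Reporter activity after DNA damage by 5-fluorouridine is monitored. Compound-treated cells incubate 16 hr at 37 °C, then ONE-Glo is added for 30 min before luminescence reading.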
Starred values were filed as active, the others as inactive; i = inactive; ? = inconclusive; · = no result shown; [ ] = remark or other dose. Compounds with a hit are over-represented: about 15% of the library has one in this group of screens. Calls come from the whole dose curve; as a rule, active = well fitted curve in the direction sought with a large enough effect; inconclusive = small, poorly fitted or top-dose-only effect, or another doubt; inactive = no such curve, though single readings can be large; an effect the other way counts as inactive or inconclusive. % is set by controls: 0 for no effect and ±100 for the full control effect; potency is the fitted concentration of half-maximal effect.

SMILES	ALOX12 inh	VP16 counter	TDP1 cell CPT	DT40 TDP1 no CPT	RORg inh	ELG1 DNA repair
O=C(CCl)NCCCCCCCCCNC(=O)CCl	-9%	?	4.6µM*	6.5µM*	-44%	?
CCCCCCCCO	6%	-2%	8%	3%	1%	8%
Cc1ccc(-n2ncc3c(Nc4cccc(Cl)c4)ncnc32)c(C)c1	-23%	·	?	?	·	·
COc1ccc(NC(=O)c2cc3c(-c4ccccc4F)nn(C)c3s2)c(OC)c1	2%	·	10µM*	10µM*	·	·
Cc1nc(-c2c3n(c(=O)n(CC(=O)NCCCc4ccccc4)c2=O)CCCC3)no1	40%	·	·	·	·	·
CC(=O)N1CC2(CCCCN2Cc2cccc(C(N)=O)c2)Cc2ccccc21 (configuration not stated)	3%[6.33 µM]	·	·	·	·	·
CN=C1S/C(=C\c2ccc(N3CCOCC3)cc2C)C(=O)N1C	-22%	0%	?	?	33%[10 µM]	8.2µM*
CNc1ncnc(Sc2nc(N)nc3nc[nH]c23)c1[N+](=O)[O-]	-20%	·	2.1µM*	4.6µM*	·	·
N=C(N)c1ccnc(Sc2nc3ccccc3[nH]2)c1	-6%	·	·	·	·	·
CCOC(=O)N1CCN(C(=O)CSc2nc3c([nH]c4ccccc43)c(=O)n2C)CC1	32%	-8%	-29%	-19%	41%	2.6µM*
CCN(C(=O)C(NS(=O)(=O)c1ccc(Br)s1)c1ccccc1)c1ccc(C)c(C)c1 (configuration not stated)	-18%	·	?	?	·	·
COc1ccccc1-c1c(C(F)(F)F)oc2cc(OC(=O)C3CC3)ccc2c1=O	-15%	·	·	·	·	·
Cc1nonc1C1CCCN1Cc1nc(-c2ccccc2Cl)oc1C (configuration not stated)	-2%	-6%	?	15µM*	-36%	3%
O=C(COc1ccc(Br)cc1Br)NC1CCCC1	-3%	0%	4.1µM*	?	16%	?
S=c1[nH]nc(COc2ccccc2)n1/N=C/c1cccs1	?	7.1µM*	13%	-3%	?	-5%
Cc1ccc(Cl)cc1NC(=O)c1cc(-c2ccc3c(c2)OCCO3)on1	-28%	·	15µM*	?	·	·
CC1CCN(c2oc(-c3ccc([N+](=O)[O-])cc3)nc2C#N)CC1	19%	·	·	·	·	·
CN(C)CCNc1oc(-c2ccc(COc3ccc(Cl)cc3)o2)nc1C#N	?	·	16µM*	8.2µM*	·	·
Cc1cccc(NC(=S)N2CCN(S(=O)(=O)c3ccc(F)cc3)CC2)c1	i	-16%	-2%	9%	13µM*	-5%
O=C(COC(=O)c1ccc(NS(=O)(=O)c2cccs2)cc1O)NCc1ccccc1	-8%	-9%	4.6µM*	3.3µM*	?	-6%
COc1ccc(-c2c(C(F)(F)F)[nH]n3c(=O)cc(-c4ccccc4)nc23)cc1	11µM*	-5%	?	?	8%	?
COc1ccc(-c2noc(CNC(=O)CCc3c(C)c4ccc(OC)cc4oc3=O)n2)cc1	-8%	·	·	·	·	·
CC(C)(C)c1nc(SCC(=O)N2CCCC2)c2ccccc2n1	6%	-7%	21µM*	16µM*	-18%	10%
Cc1ccc(C)c(NC(=S)N2CCN(S(C)(=O)=O)CC2)c1	10%	3%	-12%	14%	-20%	17%
CCN(CC)C(=O)CSc1nnc2ccc3ccccc3n12	-1%	·	7%	-2%	·	·
COc1cccc(NC(=O)CC2Sc3ccccc3NC2=O)c1 (configuration not stated)	-9%	·	·	·	·	·
O=C(c1nccc2ccccc12)N1CCC(N2C(=O)C(OCC3CC3)C23CCCCC3)CC1 (configuration not stated)	18%	·	·	·	·	·
O=[N+]([O-])c1ccc(NC(=S)N2CCc3ccccc32)cc1	-21%	?	-15%	-11%	13µM*	-16%
